The list is not random: actives were taken first. Their share in the collection is about 1.8%.
PAD4 inh: PAD4 (human) enzyme inhibition. inhibition, % at 6.36 µM. recombinant PAD4, RCA probe fluorescence polarization. 330,000 compounds, 0.41% hits. Q9UM07. AID 485272;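 active = percent inhibition above a cutoff equal to the mean of all tested compounds plus 3 SD, cut at about 15% in these data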;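 note: 0% = PAD4 with RCA probe and DMSO and 100% = probe without PAD4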
Fam108B counter: Fam108B inhibition, counter-screen for RBBP9 inhibitors. recombinant Fam108B, FP-Rh probe fluorescence polarization. inhibition, % at 9.51 µM. 300,000 compounds, 0.33% hits. AID 1947;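 active = inhibition above the screen mean inhibition plus 3 SD, computed separately per campaign, cut at about 18% in these data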;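 note: inhibitors lower polarization as less probe binds the enzyme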
PME-1 inh: PME-1 (human) inhibition. inhibition, % at 5.9 µM. Q9Y570. AID 2130. 320,000 compounds, 0.53% hits. recombinant PME-1, FP-Rh probe fluorescence polarization;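 active = inhibition above the campaign mean of all compounds plus 3 SD, cut at about 26% in these data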;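 note: competitive labeling of PME-1 active site by serine hydrolase directed probe; 0% = PME-1 with DMSO and 100% = wells lacking PME-1 enzyme; inhibitors block probe labeling so polarization falls and inhibition rises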
Target sequence (Q9Y570 whole entry, looked up): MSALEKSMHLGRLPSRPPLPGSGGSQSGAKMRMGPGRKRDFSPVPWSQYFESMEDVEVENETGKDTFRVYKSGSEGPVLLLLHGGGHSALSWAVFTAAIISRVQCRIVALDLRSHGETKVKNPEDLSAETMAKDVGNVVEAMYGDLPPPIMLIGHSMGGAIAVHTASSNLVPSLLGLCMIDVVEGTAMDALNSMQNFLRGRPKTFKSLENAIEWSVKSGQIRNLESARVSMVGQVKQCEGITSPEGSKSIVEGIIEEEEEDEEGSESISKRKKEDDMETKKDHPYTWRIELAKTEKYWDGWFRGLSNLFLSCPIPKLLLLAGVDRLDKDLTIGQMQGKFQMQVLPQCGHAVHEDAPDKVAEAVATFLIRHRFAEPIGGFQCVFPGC
LYPLA2 inh: blocks human lysophospholipase 2, a PME1 counter-screen; inhibition, % at 5.9 µM; 320,000 compounds, 0.38% hits; AID 2177; O95372; recombinant LYPLA2, FP-Rh probe fluorescence polarization;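 active = inhibition above the screen-wide mean plus 3 SD, limit set per campaign, cut at about 26% in these data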;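 note: 0% = LYPLA2 with DMSO and 100% = wells lacking LYPLA2 enzyme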
LYPLA1 counter: LYPLA1 (human) inhibition in PME1 counter-screen; O75608; recombinant LYPLA1, FP-Rh probe fluorescence polarization; inhibition, % at 5.9 µM; 320,000 compounds, 0.16% hits;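 active = inhibition above the mean of all tested compounds plus 3 SD, set per campaign, cut at about 14% in these data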;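 note: inhibitors block serine hydrolase probe labeling of LYPLA1 so polarization falls; 0% = enzyme with DMSO and 100% = wells lacking LYPLA1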
Target sequence (O75608 whole entry, looked up): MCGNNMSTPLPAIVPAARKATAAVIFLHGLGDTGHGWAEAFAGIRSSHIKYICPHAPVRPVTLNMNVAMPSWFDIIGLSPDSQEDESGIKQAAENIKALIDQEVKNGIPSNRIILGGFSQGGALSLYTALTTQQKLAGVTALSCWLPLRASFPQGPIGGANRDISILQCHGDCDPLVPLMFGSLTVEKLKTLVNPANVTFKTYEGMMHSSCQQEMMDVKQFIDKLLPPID
GSTO1 counter: blocks human GSTO1 in RBBP9 counter-screen. inhibition, % at 5.96 µM. P78417. 300,000 compounds, 1.1% hits. recombinant GSTO1, activity-based probe fluorescence polarization;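 active = inhibition above the campaign mean inhibition plus 3 SD, cut at about 35% in these data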;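 note: 0% = GSTO1-1 with DMSO and 100% = wells lacking GSTO1-1 enzyme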
Fam108b confirm: confirmation of mouse Fam108b serine hydrolase inhibitors; shares compounds with Fam108B counter; recombinant Fam108b, FP-Rh probe fluorescence polarization; inhibition, % at 9.51 µM; 930 compounds, 44% hits;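 active = inhibition above a limit from the primary screen, the mean over all compounds plus 3 SD, cut at about 19% in these data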;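 note: 0% = median of active Fam108b wells and 100% = catalytically dead S170A mutant; inhibitors free the probe so polarization falls as inhibition rises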
Fam108b inh: mouse ABHD17B inhibition | 260 compounds, 44% hits | AID 588649 | shares compounds with Fam108B counter | recombinant Fam108b, gel-based ABPP, fluorophosphonate probe | inhibition, % at 20 µM; in the data active = inhibition above about 40%
* hit, by the source's call; nt = not tested or not shown.

SMILES | PAD4 inh | Fam108B counter | PME-1 inh | LYPLA2 inh | LYPLA1 counter | GSTO1 counter | Fam108b confirm | others
CCCCOC(=O)c1nc[nH]c1C(=O)OCCCC | -1 | 1 | 3 | -6 | -1 | 7 | nt
Cc1[nH]c2ccccc2c1/C=N/Nc1nc(Nc2ccc(F)cc2)nc(N2CCOCC2)n1 | -2 | 22* | 19 | -3 | -15 | -3 | 7
CCCn1nc([N+](=O)[O-])c(C(C#N)c2nc3ccccc3o2)c(Cl)c1=O (stereo not drawn) | 8 | 29* | 27* | 18 | 7 | -14 | 14
CSC1=NSC2=NC(=O)/C(=C\c3coc4ccccc4c3=O)C(=N)N12 | -10 | 31* | 18 | -6 | -8 | -31 | 54* | Fam108b inh=5
Cc1ccc(OCCn2cc(/C=N/NC(=O)c3ccncc3)c3ccccc32)cc1 | 3 | 34* | 69* | 38* | -18 | -21 | -11
O=C(CNS(=O)(=O)c1ccc(Br)cc1)N1CCN(Cc2ccccc2)CC1 | -9 | 3 | 6 | 3 | 1 | 1 | nt
Nc1cc(Cl)nc(N/N=C/c2c(O)ccc3ccccc23)n1 | -2 | 28* | 32* | -3 | 3 | 16 | 2
Cc1cccc(CCNCc2c(C(=O)O)c(C)n(-c3ccccc3)c2C)c1 | -5 | -2 | 2 | 0 | -1 | -2 | nt
CCOC(=O)c1c(NC(=O)/C=C/c2ccc3c(c2)OCO3)sc(C)c1CC | -8 | 82* | -30 | -11 | -5 | -6 | -7
CCOC(=O)c1c(C)[nH]c(C(=O)COC(=O)c2cc(C)oc2C)c1C | 0 | nt | -6 | 0 | 1 | nt | nt
CCCOc1ccc(/C=N/NC(=S)Nc2ccccc2[N+](=O)[O-])c(O)c1 | -3 | 2 | 30* | -7 | -7 | -27 | nt
CCCC(=O)Nc1nnc(SCC(=O)NC2CC2)s1 | -3 | -3 | -8 | 11 | -1 | 0 | nt
COc1cccc(/C=N/NC(=O)c2[nH]c(C)c(C(=O)N/N=C/c3cccc(OC)c3O)c2C)c1O | -10 | 39* | 35* | -18 | -17 | -30 | 60*
CCc1ccc(N(CC(=O)NCc2ccco2)C(=O)CCC(=O)Nc2ccccn2)cc1 | -4 | 0 | 0 | 5 | -2 | 1 | nt
CCCCOc1[nH]c2nc(-c3ccco3)n(Cc3ccco3)c(=N)c2c1C#N | 9 | 20* | 14 | 4 | -1 | -160 | 13
Fc1ccc(-c2nc(-c3cccs3)[nH]c2-c2ccc(F)cc2)cc1 | -2 | 19* | 15 | 15 | 4 | -2 | 6
C#CCn1cc(/C=N/Nc2nc3ccccc3[nH]2)c2ccccc21 | 3 | 30* | 25 | 6 | 4 | -4 | 21*
Cc1ccc(-c2csc3nc(C(C)C)oc(=O)c23)c(C)c1 | -10 | 67* | -1 | -2 | -1 | -6 | 66* | Fam108b inh=50*
O=C(NN1C(=O)/C(=C/c2ccc(O)c([N+](=O)[O-])c2)SC1=S)c1ccccc1Cl | -22 | 25* | -8 | -2 | -4 | 1 | 20*
O=C(CSc1nnc(-c2ccncc2)n1-c1ccc(Cl)cc1)N1CCOCC1 | -3 | -3 | -5 | -2 | -2 | -3 | nt
O=C(CNc1cccc2ccccc12)N/N=C/c1cccc(Oc2ccccc2)c1 | -5 | 33* | 36* | -4 | -20 | -8 | 13
COc1cccc(/C=N/Nc2nc3ccccc3n3cnnc23)c1 | -4 | 2 | -14 | -2 | -2 | -3 | nt
CC1(C)CC(=O)C2=C(C1)NC1=C(C(=O)c3ccccc31)C2c1cc([N+](=O)[O-])ccc1O (stereo not drawn) | -1 | 21* | 15 | -3 | -11 | 11 | 15
O=C(N/N=C/c1sc2ccccc2c1O)c1cccc2ccccc12 | -28 | 3 | 10 | 2 | -2 | 42* | nt
CCCCn1c(CNC(=O)CCC)nc2ccccc21 | 1 | 1 | -2 | -2 | -1 | 0 | nt
SMILES | PAD4 inh | Fam108B counter | PME-1 inh | LYPLA2 inh | LYPLA1 counter | GSTO1 counter | Fam108b confirm | others
Cc1ccc(C)c(S(=O)(=O)N/N=C2/CCCc3ccccc32)c1 | 0 | -1 | 9 | 10 | 1 | 4 | nt
CC(C)c1ccc(C2C3=C(CC(C)(C)CC3=O)NC3=C2C(=O)c2ccccc23)cc1 (stereo not drawn) | 0 | 23* | 11 | -3 | -9 | -3 | 4
O=[N+]([O-])c1cc(-c2nnc(-c3ccccc3)o2)ccc1Oc1ccc(Cl)cc1 | -5 | 5 | -2 | -4 | -3 | 1 | nt
Cc1ccc2[nH]c(O)c(N=NC(=O)c3ccc(NS(=O)(=O)c4cccs4)cc3)c2c1 | -5 | 18 | 52* | -12 | -4 | -9 | nt
CCOC(=O)N1CCN(C2CCCN(C(=O)c3cccc(N(C)C)c3)C2)CC1 (stereo not drawn) | -2 | 6 | 9 | 4 | 2 | 6 | nt
CC(=O)C1C(=O)c2c(cccc2[N+](=O)[O-])C1=Nc1ccc(S(N)(=O)=O)cc1 (stereo not drawn) | -2 | 20* | 26* | 10 | 2 | 20 | 22*
NS(=O)(=O)c1cc(C(=O)Nc2ccc3c(c2)CCC3)ccc1Cl | 3 | -3 | -5 | -13 | -6 | -2 | nt
Cc1c(C(=O)N2CCN(CC(=O)Nc3ccccc3Cl)CC2)oc2ccc(Br)cc12 | 1 | nt | 6 | 7 | 3 | nt | nt
CCCCCOc1ccc(C2C(C(=O)c3ccc(C)o3)=C(O)C(=O)N2c2cc(C)on2)cc1 (stereo not drawn) | -9 | -2 | -2 | -7 | -7 | 1 | nt
O=c1[nH][nH]c(C(F)(F)F)c1C=Nc1ccccc1 | -4 | 2 | 4 | 1 | 2 | 7 | nt
Oc1nc(Nc2cccc(Cl)c2)sc1/C=C1\C=Nc2ccccc21 | -4 | 34* | 49* | -11 | -3 | -22 | 33* | Fam108b inh=95*
Cc1ccc(S(=O)(=O)/C(C#N)=C/c2c(N3CCN(Cc4ccccc4)CC3)nc3ccccn3c2=O)cc1 | 4 | -15 | -13 | -26 | -7 | -7 | nt
COc1ccc(CCNC(=O)c2cc(S(=O)(=O)N3CCCCC3)c[nH]2)cc1OC | 2 | 4 | -4 | -7 | -3 | 1 | nt
C/C(=N\NC(=O)c1cc2ccccc2cc1O)c1cccs1 | -2 | 19* | -6 | 7 | -4 | 20 | -6
CC(C)C(C(=O)O)N1C(=O)/C(=C/C=C/c2ccco2)SC1=S (stereo not drawn) | -5 | 38* | -30 | -2 | -8 | 25 | 0
CCOc1cc(CN2CCSCC2)ccc1O | 2 | 0 | -3 | 6 | 3 | 18 | nt
O=C(O)CC/C(=N/NC(=O)CNC(=O)Cc1ccccc1)c1ccccc1 | 0 | -1 | -3 | 1 | -2 | 11 | nt
CCn1c(O)c(N=NC(=O)c2ccc(CSc3nncn3C)cc2)c2ccccc21 | -1 | 3 | 2 | -1 | 0 | -2 | nt
